AID504770: growth inhibitors of E. coli YBA685 in a screen for V. cholerae RctB (chromosome II replication) inhibitors; z-score (no concentration beside the values); E. coli YBA685 rctB-dependent plasmid, OD600 growth, 3 h; active compounds read low; AID 504770; 0.27% of 130,000 active; in the data active = z-score below about -2, passing the limit was not always enough
Mtb MenB inh: inhibitors of Mycobacterium tuberculosis MenB enzyme. P9WNP5. MenB enzyme assay, absorbance read-out. inhibition, % (no concentration beside the values). 0.43% of 100,000 active; in the data active = inhibition above about 21%, passing the limit was not always enough
PV pol inh: poliovirus RNA polymerase inhibition | poliovirus polymerase elongation, fluorescence polarization; active compounds read low | % elongation, % (compound at 16.7 µg/mL) | 0.66% of 150,000 active | AID 588519; in the data active = % elongation below about 90%
Target sequence (P03300 1749-2209 limits assumed): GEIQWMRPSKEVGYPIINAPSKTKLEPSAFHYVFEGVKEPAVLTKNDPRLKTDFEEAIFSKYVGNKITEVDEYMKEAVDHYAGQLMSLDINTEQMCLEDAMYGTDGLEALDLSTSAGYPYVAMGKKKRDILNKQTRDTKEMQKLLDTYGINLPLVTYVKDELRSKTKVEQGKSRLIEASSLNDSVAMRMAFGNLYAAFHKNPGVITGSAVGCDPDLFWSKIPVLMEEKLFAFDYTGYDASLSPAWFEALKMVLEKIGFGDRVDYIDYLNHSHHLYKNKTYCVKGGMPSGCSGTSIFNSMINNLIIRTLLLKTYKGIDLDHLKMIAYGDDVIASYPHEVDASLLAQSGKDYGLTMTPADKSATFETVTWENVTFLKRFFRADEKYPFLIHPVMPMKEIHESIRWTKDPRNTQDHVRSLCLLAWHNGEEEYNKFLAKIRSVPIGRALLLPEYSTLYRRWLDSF
MbtI inh: blocks the Mycobacterium tuberculosis siderophore enzyme MbtI. AID 493033. 0.89% of 100,000 active. inhibition, % (test concentration not listed). purified MbtI enzyme, fluorescence intensity read-out; in the data active = inhibition mostly above about 56%, no sharp cut-off; inactive = mostly below about 77%
The depositor's hits bear a star; i = inactive; . = no result shown; ! = not confirmed by another sample. Rows were chosen to be rich in hits. Some 1.4% of all compounds tested hit in one or more screens of this group.

SMILES	AID504770	Mtb MenB inh	PV pol inh	MbtI inh
CCOc1ccc(-c2cnc(N)s2)cc1	-0.7	-1	62*	.
COc1ccc(N2CCN(/C=C3\C(=O)N(c4ccc(C)cc4)C(=O)c4ccccc43)CC2)cc1	-0.4	-23	97	52
c1coc(-c2nc3ccc4ccccc4c3c3c2CCCC3)c1	-0.45	13	100	106
CCn1c(CCC(=O)N2CCN(c3ccccn3)CC2)nc2cc(S(N)(=O)=O)ccc21	0.05	-1	55*	103
CC(C)(C)c1ccc(C(=O)Nc2ccc(-c3nc4ccccc4o3)c(O)c2)cc1	.	.	-10*	.
C=CCn1c(NC)nc2c1c(=O)[nH]c(=O)n2C	2.2	-30	104	1
C#CC(CC)(CC)NC(=O)COc1ccccc1Cl	0.25	15	98	2
CCOC(=O)CC(=O)c1ccccc1	-0.85	34*	107	16
COC(=O)Nc1ccc(SCC(=O)N(c2ccccc2)C(C)C)cc1	-0.9	.	.	.
Brc1cc2c(cc1CSc1nnc(C3CC3)n1C1CC1)OCCO2	-0.1	-16	103	-17
Cc1ccc(C(=O)CCC(=O)O)s1	-3.3*	-33	104	23
CN(C)Cc1n[nH]c(=S)o1	2	-19	75*	90*
O=C(NCc1ccccc1)c1cccc(S(=O)(=O)N2CCN(c3ccccc3)CC2)c1	0.35	-13	98	4
O=C(Oc1cc(Cl)cc(Cl)c1)C12CC3CC(CC(C3)C1)C2	0.1	-9	108	-8
COc1ccc(C(=O)CSC#N)cc1OC	-0.6	32*	97	.
O=C(O)C1CSC2c3ccccc3C(=O)N12 (configuration not stated)	0.05	39*	101	-4
COc1ccc(-c2nn[nH]n2)cc1	1.9	39*	103	1
C=CCNc1nc(N)c(C(=O)c2ccc(OC)cc2)s1	0.95	-23	104	0
CCCCC(CC)CN=C(N)NC(N)=NCCCCCCN=C(N)NC(N)=NCC(CC)CCCC (configuration not stated)	-5.1*	-4	98	55*!
CC(C)c1ccc(C2=CC(=O)C=CC2=O)cc1	-2	-8	105	89
CC(=O)NCCC(=O)N1CCCSC1=Nc1c(C)cccc1C	0.05	-3	88*	-4
CCn1c(C)c(C)c2cc(C(=O)NCCN3CCN(C)CC3)ccc21	-0.5	0	103	-25
c1ccc(N=c2[n-][n+](-c3ccccc3)cn2-c2ccccc2)cc1	1.8	-38	85*	.
Cc1cc2nc(-c3ccc(NC(=O)c4ccccc4F)cc3)oc2cc1C	.	.	24*	.
COc1ccc(C2C(C#N)=C(N)Oc3c2ccc2cccnc32)cc1 (configuration not stated)	0.9	33*	102	11
SMILES	AID504770	Mtb MenB inh	PV pol inh	MbtI inh
CCN(CC)CCOC(=O)c1ccc(NC(=O)c2cc3cc(OC)ccc3oc2=O)cc1	.	.	102	.
CC(C)(C)c1cs/c(=N/c2ccccn2)n1-c1ccc(Cl)cc1	0.35	-6	102	-11
COc1cccc(NC(=O)Cn2sc3ccccc3c2=O)c1	-2.5*	-62	105	98
CC(Cc1ccco1)NC(=O)Cn1c(=O)oc2ccccc21 (configuration not stated)	-0.5	14	101	16
CCN(CC)Cn1c(=S)oc2ccc(Cl)cc21	-0.4	-41	104	64*
Cc1ccc2cccc(I)c2n1	-2.5*	-5	103	12
CCN1/C(=C/c2scc[n+]2C)C=C(C)c2cc(OC)c3ccccc3c21	0.15	2	56*	2
N#CCOC(=O)c1nc(-c2ccccc2)n(-c2ccccc2)n1	-0.5	-11	83*	-5
N#Cc1ccc(CSc2nnnn2C2CC2)cc1	-0.3	-18	35*	-9
CC1COC2=C(N3CCN(C)CC3)C(F)=CC3C(=O)C(C(=O)O)=CN1C23 (configuration not stated)	-6.4*	2	98	-102
Cc1csc(C(C#N)C(=O)CSc2nnc(NC3CC3)s2)n1 (configuration not stated)	0.05	-31	103	18
C=CCn1cnc2c1c(=O)[nH]c(=O)n2C	0	0	103	0
CCn1c2ccccc2c2n[nH]c(=S)nc21	-0.25	-69	103	26
O=C(Oc1ccc(O)cc1)C12CC3CC(CC(C3)C1)C2	0.65	-52	97	97*
CC(=O)n1c2ccccc2c2ccccc21	-0.4	.	.	.
CNC(=O)c1c[nH]c2ccc(S(=O)(=O)Nc3cccc(OC)c3)cc2c1=O	2	-2	101	16
O=C(N/N=C/c1ccc(O)cc1)Nc1cccc2nsnc12	1.8	37*	103	6
O=C1CC(c2nnc(Cc3cccc(Cl)c3)o2)CN1c1ccccc1 (configuration not stated)	.	.	103	.
COC(=O)c1scc(C)c1NN1C(=O)C=C(C)C1=O	-0.25	-3	103	12
O=C(c1ccc(S(=O)(=O)N2CCCCC2)cc1)n1cnc2ccccc21	-0.5	.	.	.
CN(C)CCOC(=O)COc1ccc(Cl)cc1	-0.3	68*!	99	-11
N#Cc1cc(-c2ccccc2C(F)(F)F)no1	-2.6*	-60	100	-6
COC(=O)c1cc(-c2ccc(Cl)cc2)on1	-0.4	26	101	.
O=C(CSc1ccccc1)N1c2ccccc2Sc2ccccc21	0.4	-14	83*	-5
S=c1[nH]ccn1CCc1ccccc1	-0.3	-15	103	.
SMILES	AID504770	Mtb MenB inh	PV pol inh	MbtI inh
COc1ccc2c(COC(=O)Cn3cnnn3)cc(=O)oc2c1	1.4	6	.	104
Clc1ccc(CNc2nc3ccccc3[nH]2)cc1Cl	-2.8*	-12	98	-9
S=c1[nH]cc2ccccn12	0.85	-20	113	59
Cc1ccc(OC(=O)c2cccnc2)cc1	1.7	52*	102	2
O=S1(=O)CCC(N/N=C/c2ccccc2O)C1 (configuration not stated)	-0.55	-28	20*	-2
Cc1ccc(/C=C2\CCCc3ccccc3C2=O)o1	1.2	-10	103	21
CSc1nc(NC(N)=S)nc(NC(C)C)n1	-0.4	-30	101	87*
CC(C(=O)N1CCCC1)N1CCN(c2ccc(F)cc2)CC1 (configuration not stated)	-0.05	41*	98	-4
O=C(Nc1cccc(C(F)(F)F)c1)N1CCN(Cc2ccccc2)CC1	-0.6	-21	105	.
Cc1ccc(-n2c(C)cc(/C=N/NC3CCS(=O)(=O)C3)c2C)cc1 (configuration not stated)	1.4	3	166	15
COC(=O)c1cnc(NN2C(=O)C=C(C)C2=O)nc1C(F)(F)F	-0.55	-1	97	53*

Bioassay records (PubChem BioAssay)
